PubChem BioAssay (NCATS)
Inconclusive results are not listed. Activity calls are given as the source filed them. The call rests on the fitted dose curve; in most records, active means well fitted cell-killing curve with a large enough effect; inconclusive means small, poorly fitted or top-dose-only effect, or effect the other way; inactive means no such curve, though single readings can be large or run the other way.

experiment: qHTS assay to identify small molecule inhibitors of chordoma cells - UCH-1 (AID 1259355); conditions: UCH-1 chordoma viability, CellTiter-Glo, 48 h, combination; series mostly up to 46.1 µM; activity, negative = inhibition: at the top concentration; further: nearly all actives have a fitted effect of over 55% in size
Procedure, shortened: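 Screening used approved and investigational drugs in 15-point titration against 800 seeded cells per well. A fixed combination of auranofin with camptothecin, doxorubicin, rubitecan and topotecan followed compound addition, and growth was scored by CellTiter-Glo after 48hr.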
On the % scale 0 is the no-effect control and ±100 the full control effect; potency means the concentration at half of the fitted maximal effect.

SMILES	activity, negative = inhibition	Potency
Cc1cc(C)cc(C(=O)OC2C[C@H]3CC[C@@H](C2)N3C)c1 (stereo partly drawn)	-5.33% (inactive)	–
CNC(C)C(O)c1ccc(O)cc1 (stereo not drawn)	–	inactive
CC1CCC(C(C)C)C(OC(=O)c2ccccc2N)C1 (stereo not drawn)	-20.8% (inactive)	–
O=[N+]([O-])c1ccccc1	12.3% (inactive)	–
CN1[C@H]2CC[C@@H]1[C@@H](C(=O)O)[C@@H](OC(=O)c1ccccc1)C2	-3.75% (inactive)	–
C=CCN=C=S	-13.9% [at 46.1 µM, with auranofin plus four topoisomerase inhibitors] (inactive)	–
O=C(C[C@@H]1NCCC[C@H]1O)Cn1cnc2cc(Br)c(Cl)cc2c1=O	1.85% (inactive)	–
C[C@]12CCC(=O)C=C1C=C[C@@H]1[C@@H]2CC[C@@]2(C)[C@H]1CC[C@@]2(O)CCC(=O)O	-4.44% [at 20.6 µM, with auranofin plus four topoisomerase inhibitors] (inactive)	–
CCC1(c2ccccc2)C(=O)NC(=O)N(C(=O)c2ccccc2)C1=O (stereo not drawn)	-16.1% (inactive)	–
CCC(=O)O[C@@](Cc1ccccc1)(c1ccccc1)[C@@H](C)CN(C)C	-14.7% [at 20.6 µM] (inactive)	–
CC(=O)O[C@H]1CC[C@@]2(C)C(=CC[C@@H]3[C@@H]2CC[C@]2(C)C(=O)CC[C@@H]32)C1	-5.9% [at 20.6 µM] (inactive)	–
ClC=C(Cl)Cl	-3.58% [at 46.1 µM, with auranofin plus four topoisomerase inhibitors] (inactive)	–
CCCCNCC(O)c1ccc(O)cc1 (stereo not drawn)	-14.1% (inactive)	–
C[C@H]1CC[C@]2(NC1)O[C@H]1C[C@H]3[C@@H]4CC[C@H]5C[C@@H](O[C@@H]6O[C@H](CO)[C@H](O[C@@H]7O[C@H](CO)[C@@H](O)[C@H](O[C@@H]8OC[C@@H](O)[C@H](O)[C@H]8O)[C@H]7O[C@@H]7O[C@H](CO)[C@@H](O)[C@H](O)[C@H]7O)[C@H](O)[C@H]6O)CC[C@]5(C)[C@H]4CC[C@]3(C)[C@H]1[C@@H]2C	–	12.6 µM (active)
S=C(S)N1CCNCC1	-15.1% [at 46.1 µM, with auranofin plus four topoisomerase inhibitors] (inactive)	–
CC(=O)Oc1ccc2c3c1O[C@H]1[C@@H](OC(C)=O)C=C[C@H]4[C@@H](C2)N(C)CC[C@@]341	2.53% (inactive)	–
C/C(=C\c1csc(C)n1)[C@@H]1C[C@@H]2O[C@]2(C)CCC[C@H](C)[C@H](O)[C@@H](C)C(=O)C(C)(C)[C@@H](O)CC(=O)O1	-24.5% (inactive)	–
CC(=O)O[C@H]1C[C@H](O[C@H]2[C@@H](O)C[C@H](O[C@H]3[C@@H](O)C[C@H](OC4CC[C@@]5(C)[C@H](CC[C@@H]6[C@@H]5CC[C@]5(C)[C@@H](C7=CC(=O)OC7)CC[C@]65O)C4)O[C@@H]3C)O[C@@H]2C)O[C@H](C)[C@H]1O[C@@H]1O[C@H](CO)[C@@H](O)[C@H](O)[C@H]1O (stereo partly drawn)	–	0.447 µM (active)
C[C@]12CCC(=O)C[C@@H]1CC[C@@H]1[C@@H]2CC[C@]2(C)[C@@H](O)CC[C@@H]12	-7.64% (inactive)	–
CCC1(c2ccccc2)C(=O)NC(=O)N(C)C1=O (stereo not drawn)	-25.4% (inactive)	–
CC[C@H](C)[C@H]1O[C@]2(C=C[C@@H]1C)C[C@@H]1C[C@@H](C/C=C(\C)[C@@H](O[C@H]3C[C@H](OC)[C@@H](O[C@H]4C[C@H](OC)[C@@H](O)[C@H](C)O4)[C@H](C)O3)[C@@H](C)/C=C/C=C3\CO[C@@H]4[C@H](O)C(C)=C[C@@H](C(=O)O1)[C@]34O)O2	19.9% (inactive)	–
CCOc1ccc2c3c1O[C@H]1[C@@H](O)C=C[C@H]4[C@@H](C2)N(C)CC[C@@]341	-7.7% (inactive)	–
c1ccc(C2(N3CCCC3)CCCCC2)cc1	-4.22% (inactive)	–
